# Bioassay records from PubChem.
# HEK293 tox – Cytotoxic Profiling in HEK 293 Cell Line of Diverse Libraries Using Quantitative High-Throughput Screening; HEK 293 viability, ATP luminescence (CellTiter-Glo), 48-72 h; Potency, µM (top dose mostly 115 µM), inactives show top-dose activity change, negative = cytotoxicity, usual class: inhibitors; hit rate 6.6% among 94,000; note: % is set by controls: 0 for no effect and ±100 for the full control effect; nearly all actives have a fitted effect of over 60% in size
#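 qHTS cytotoxicity; HEK 293, 250 cells/well; compound pinned; 48 or 72 hr, 37 degree Celsius, 5% CO2, 95% humidity; CellTiter-Glo, 10 min RT; luminescence (ATP).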
# Luciferase inh – Firefly luciferase inhibition profiling of diverse chemical library using quantitative high-throughput screening | AID 1347043, 2019 | purified P. pyralis luciferase, luminescence, biochemical | hit rate 2.5% among 76,000 | Potency, µM (titrated, usually from 115 µM), most hits filed as inhibitors; note: % is set by controls: 0 for no effect and ±100 for the full control effect; nearly all actives have a fitted effect of over 65% in size
# Target sequence (P08659 whole entry, looked up): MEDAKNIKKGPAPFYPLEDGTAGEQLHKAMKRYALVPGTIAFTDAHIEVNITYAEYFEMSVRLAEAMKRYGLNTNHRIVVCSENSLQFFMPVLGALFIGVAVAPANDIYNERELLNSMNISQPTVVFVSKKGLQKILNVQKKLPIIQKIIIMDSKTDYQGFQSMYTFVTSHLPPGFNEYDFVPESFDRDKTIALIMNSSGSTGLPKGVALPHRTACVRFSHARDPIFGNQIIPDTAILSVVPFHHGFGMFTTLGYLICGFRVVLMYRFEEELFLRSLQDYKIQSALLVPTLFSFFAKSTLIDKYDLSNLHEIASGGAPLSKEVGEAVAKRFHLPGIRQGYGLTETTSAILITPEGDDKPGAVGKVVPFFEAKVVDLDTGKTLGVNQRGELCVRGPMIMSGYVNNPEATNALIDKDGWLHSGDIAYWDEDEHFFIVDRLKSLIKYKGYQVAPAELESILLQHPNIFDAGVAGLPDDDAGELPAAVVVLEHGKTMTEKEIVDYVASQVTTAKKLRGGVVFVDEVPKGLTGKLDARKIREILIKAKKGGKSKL
#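 Purified P. pyralis luciferase (10nM final) in 50mM Tris acetate pH 7.5, 10mM Mg acetate, 0.01% Tween-20, 0.05% BSA with 10uM D-luciferin and 10uM ATP. Compounds titrated qHTS. Luminescence imaged on CCD.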
# NIH3T3 tox – Cytotoxic Profiling in NIH 3T3 Cell Line of Diverse Libraries Using Quantitative High-Throughput Screening; NIH 3T3 viability, CellTiter-Glo ATP luminescence, 48-72 h; Potency, µM (highest dose often 96.7 µM), for inactives: top-dose activity change, negative = cytotoxicity, hits mostly inhibitors; hit rate 4.3% among 94,000; note: % is set by controls: 0 for no effect and ±100 for the full control effect; nearly all actives have a fitted effect of over 55% in size
#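 Cells were seeded at 400 per well, treated with pin-transferred compound, and kept 48 or 72 hr at 37 °C before CellTiter-Glo addition and luminescence imaging of cellular ATP.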
# hNpr1 antagonist – Natriuretic polypeptide receptor (hNpr1) antagonism - Primary qHTS. AID 1347048, 2019. HEK293 hNpr1 GloSensor cGMP, ANP-stimulated luminescence. hit rate 1.6% among 76,000. Potency, µM (doses to about 46.3 µM), for the others: at the top dose activity change, negative = inhibition, actives largely listed as inhibitors; calls by dose curve; note: % is set by controls: 0 for no effect and ±100 for the full control effect; nearly all actives have a fitted effect of over 60% in size
#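 Compound pre-incubated 30 min at room temperature on GloSensor-loaded HEK293 cells stably carrying hNpr1 and the pGS-40F cGMP biosensor. Stimulation uses hNppA at 0.1 nM final; luminescence is taken at baseline and 20 min post-agonist.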
# GPT2 inhibitor – Primary qHTS assay for inhibitors of Glutamate pyruvate transaminase 2 (GPT2). AID 1671188, 2021. Potency, µM (highest dose often 57.7 µM), inactives show at the highest dose activity change, negative = inhibition, most hits filed as inhibitors. hit rate 0.25% among 100,000. Recombinant GPT2, coupled pyruvate oxidase/HRP Amplex Red fluorescence. Alanine aminotransferase 2 (Homo sapiens), Q8TD30; note: % is set by controls: 0 for no effect and ±100 for the full control effect; nearly all actives have a fitted effect of over 60% in size
#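 Fluorescence of coupled pyruvate oxidase/HRP/Amplex Red system (50uM Amplex, 30 min, dark) reports pyruvate formed by GPT2. Enzyme reaction: 10ng/uL GPT2, 2mM L-alanine, 250uM a-KG, 30 min room temperature, pH 7.5; 50uM AOA control.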
# NPR1 antag cnf – Natriuretic polypeptide receptor (hNpr1) antagonism - Confirmation; shares compounds with hNpr1 antagonist; HEK293 hNpr1 cGMP GloSensor luminescence, ANP-stimulated; Potency, µM (series often up to 57.6 µM), without a hit: at the highest dose activity change, negative = inhibition, actives largely listed as inhibitors; hit rate 76% among 1,400; AID 1347044, 2019; calls by dose curve; note: nearly all actives have a fitted effect of over 70% in size
# NPR2 antag – Natriuretic polypeptide receptor (hNpr2) antagonism - Subtype selectivity assay; Potency, µM (highest dose often 57.6 µM), for the others: top-dose activity change, negative = inhibition, usual class: inhibitors; hit rate 67% among 1,400; HEK293 hNpr2 GloSensor cGMP luminescence, CNP-stimulated; shares compounds with hNpr1 antagonist; calls by dose curve; note: nearly all actives have a fitted effect of over 70% in size
# FLuc inh counter – Natriuretic polypeptide receptor (hNpr1) antagonism - Confirmation firefly luciferase (FLuc) inhibition counterscreen; purified FLuc enzyme, luminescence, Km substrate; hit rate 0.7% among 1,400; shares compounds with hNpr1 antagonist; Potency, µM (titrated, usually from 57.6 µM), for inactives: at the top dose activity change, negative = inhibition, usual class: inhibitors; note: series mostly up to about 58 µM; 0% is about no effect
# GloSensor ctrl – Natriuretic polypeptide receptor (hNpr1) antagonism - Counterscreen GloSensor control cell line; shares compounds with hNpr1 antagonist; HEK293 GloSensor cGMP, SNP-stimulated, luminescence; Potency, µM (doses to about 57.6 µM), for the others: at the top dose activity change, negative = inhibition, usual class: inhibitors; hit rate 69% among 1,400; AID 1347051, 2019; calls by dose curve; note: % is set by controls: 0 for no effect and ±100 for the full control effect; nearly all actives have a fitted effect of over 70% in size
# Starred values were filed as active, the others as inactive; i = inactive; u = inconclusive; x = not tested or not shown; [ ] = dose if it differs, or a comment. Only some compounds are listed: those with a hit (about 10% of all), similar ones and a draw of the others. Unless noted, calls come from the whole dose curve; as a rule, active = well fitted curve in the direction sought with a large enough effect; inconclusive = small, poorly fitted or top-dose-only effect, or another doubt; inactive = no such curve, though single readings can be large; an effect the other way counts as inactive or inconclusive. Potency is the fitted concentration of half-maximal effect.
SMILES,HEK293 tox,Luciferase inh,NIH3T3 tox,hNpr1 antagonist,GPT2 inhibitor,NPR1 antag cnf,NPR2 antag,FLuc inh counter,GloSensor ctrl
CC(=O)Nc1cccc(C(=O)NC2CCCN(c3cc(-c4ccc(F)cc4)[nH]n3)C2)c1 (stereo not given),u,u,-21.4%,-1.3%,u,x,x,x,x
COc1ccc(-c2cc3nc4c(c(=O)n3[nH]2)CN(C(=O)Cc2ccccc2)CC4)cc1,2.7%,u,-6.9%,3.5%,i,x,x,x,x
COc1ccccc1C(O)c1nc(Nc2ccc(Cl)cc2)n[nH]1 (stereo not given),u,i,u,-17.2%[70.6 µM],-9.7%[88.5 µM],x,x,x,x
CCN(CC1CCOCC1)C(=O)c1cc(COc2ccccc2F)[nH]n1,-10.9%,i,-1.2%,5.4%,-3.0%,x,x,x,x
COc1ccc(C2Cn3nnc(C(=O)N4CCN(C(=O)c5cc(F)ccc5F)CC4)c3CO2)cc1 (stereo not given),u,i,-26.6%,u,i,19.3µM*,19.3µM*,4.0%,19.3µM*
COc1ccc(-c2noc(CC3CCN(C(=O)c4cc(F)ccc4Cl)CC3)n2)cc1,u,i,u,10µM*,i,12.2µM*,13.7µM*,0.3%,10.9µM*
COc1ccc(NC(=O)Cn2c(N(C)Cc3ccccc3)nc(C)cc2=O)cc1Cl,u,i,u,11.2µM*,4.4%,10.9µM*,10.9µM*,-1.7%,9.68µM*
O=C(NC1CCCN(c2cc(-c3ccccc3)[nH]n2)C1)c1cccc(Br)c1 (stereo not given),u,i,u,-20.7%,-0.7%,x,x,x,x
Cc1ccc(CNC(=O)C2CCN(c3cc(C(F)(F)F)ncn3)CC2)cc1,u,i,-24.2%,12.6µM*,-7.9%,24.3µM*,21.7µM*,2.5%,19.3µM*
O=C1NCCCCCCN(Cc2cccc(F)c2)[C@H]2C[C@H](C(=O)N3CCc4ccccc4C3)C[C@@H]12,25.1µM*,i,39.8µM*,15.8µM*,3.6%,u,u,0.3%,-13.3%
COCCCn1c(=O)c(C(=O)NCC(=O)OC)nc2cccnc21,-15.7%[172 µM],x,-1.7%[138 µM],x,-0.2%[88.5 µM],x,x,x,x
O=C1COCC2(CN1)CN(c1ccc(Oc3ccccc3)cc1)C2,u,i,u,7.08µM*,3.0%[88.5 µM],11.1µM*,9.94µM*,-4.3%[86.2 µM],9.94µM*
Cc1noc(-c2cccc(OC3CN(C(=O)c4ccoc4)C3)c2)n1,u,i,-29.3%,-10.2%,0.8%,x,x,x,x
CCCNC(=O)N1CCCC(c2nc(CCOc3ccc(F)cc3)no2)C1 (stereo not given),u,x,u,x,3.2%,x,x,x,x
O=C1NCCCCCN(C(=O)CC2CCCCC2)[C@H]2CCCC[C@@H]12,-27.7%,i,-15.1%,6.1%,4.2%,x,x,x,x
